Our source for the sensor-assay potency score (higher = more potent) values is the OligoGym collection.
Also: reference of the scale not given here.

The first assay addresses KIAA0368. In words: pooled miR-30 sensor sort-seq; sequence = guide strand. The settings on record: shRNA.
Sequence TTTTCTTGCTCTGTCGCCCGGA gave a sensor-assay potency score (higher = more potent) of 0.627. Same read-out and setting: as for TTTAACTTGACTCTTGTACTGA, the figure is 0.641. Same read-out and setting: as for TTAACTTGACTCTTGTACTGAC, the figure is 0.576; as for TTTGATGCAACATCTTGGCTAA, 0.354. Same read-out and setting: as for TTTTGTAGTCTTTATAAGCTGT, the figure is -0.31; as for TTGAATAGCAAGTCGAGTCTCA, 0.314; as for TTCTGAATCACACTGTTCCGAT, -0.203. The sequence TATTCTGTAATTGTTCATCTGT yielded a sensor-assay potency score (higher = more potent) of 0.659. On to TTCTGTAGCACTCTGAATGAGT, for which the sensor-assay potency score (higher = more potent) was -0.327. On to TTTATTTAAAATCACATCCAAC, for which the sensor-assay potency score (higher = more potent) was -1.25. With TTGTATTTGACATTCTCTTTGC, the sensor-assay potency score (higher = more potent) is -0.267. On the same count and under the same terms, as for TTGAATTTGTATTTGTACCAAA, the figure is -0.672.

The target of another assay is KIAA0564. The assay is described as above. The settings on record: shRNA.
On to ATCAACAGTAACAACACCGCTT, for which the sensor-assay potency score (higher = more potent) stood at 0.22. On to TTTTTTTCTAATGCTGACCTAG, for which the sensor-assay potency score (higher = more potent) was -0.423. The same measure, in the same setting: as for TTAACCTTTGCAATACAGCAAG, the figure is -0.99; as for TTTGCCAGAACAATCATCCTAA, 0.448; as for TTTTTCTTTGTAGAACACCAGC, -1.28.
